Experimental findings from PubChem BioAssay (NCI) are described below.

Values joined by “and” are separate entries in the source; they are usually repeats but may differ in a detail not shown here. Equal entries are not always repeated. About 83,000 compounds went through this panel and 20% of them were active in at least one assay; those are over-represented in the sample as a whole.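 Step 1: grow cells in 96-well plates. Step 2: add test compound at a single concentration. Step 3: incubate 48 h. Step 4: record percent growth.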 A number with no mark means an inactive call. Active and inactive are the calls of the source.

The first experiment concerns CAKI-1 renal. The experiment is described as follows: NCI-60 one-dose screen, 48 h (100 = growth as untreated, 0 = no growth, -100 = all killed). Conditions: 1 µM. As for the experimental part: Growth inhibition of the CAKI-1 human tumor cell line is measured as a screen for anti-cancer activity. Cells are grown in 96 well plates and exposed to the test compound for 48 hours. Compounds are tested at a single concentration, which is 10^-5 M for most compounds. The reported endpoint is percent growth (GI% or GIPRCNT), where numbers from 0 - 100% represent growth inhibition, and numbers from -100% - 0 represent cell death. For example, a value of 40 represents 60% growth inhibition. A value of 0 means no net growth occurred over the course of the experiment. A value of -40 indicates 40% of cells at the beginning of the experiment died by the end of the experiment. A value of -100 means all cells are dead at the end of the experiment.
NCI-60 Human Tumor Cell Lines Screen was performed using the standard one-dose NCI protocol, which is described in more detail at https://dtp.cancer.gov/discovery_development/nci-60/default.htm.
Compounds with GIPRCNT values below 10 were considered active. Activity score was based on GIPRCNT using the following formula: […]
Score is 0 for GIPRCNT values of 100 or above, 50 for GIPRCNT values of 0, and 100 for GIPRCNT values of -100.
Consider `CC/C(=C(/c1ccc(O)cc1)c1ccc(OCCN(C)C(=O)CCOCCNC(=O)Cc2ccc3c(c2)CN([C@@H]2CCC(=O)NC2=O)C3=O)cc1)c1ccccc1`, for which the growth is 99%.

Regarding `CC/C(=C(\c1ccc(O)cc1)c1ccc(OCCN(C)C(=O)COCCNC(=O)Cc2ccc3c(c2)CN([C@@H]2CCC(=O)NC2=O)C3=O)cc1)c1ccccc1`, the growth was 99.2%.

Still in this experiment, the particulars now being: 10 µM.
For the compound `CC/C(=C(/c1ccc(O)cc1)c1ccc(OCCN(C)C(=O)CCOCCNC(=O)Cc2ccc3c(c2)CN([C@@H]2CCC(=O)NC2=O)C3=O)cc1)c1ccccc1`, the growth was 94.9%.

On to `CC/C(=C(\c1ccc(O)cc1)c1ccc(OCCN(C)C(=O)COCCNC(=O)Cc2ccc3c(c2)CN([C@@H]2CCC(=O)NC2=O)C3=O)cc1)c1ccccc1`, for which the growth was 90.1%.

Staying with this experiment, now noted: 10 µM unless noted.
With `COC(=O)c1ccc(-c2c(-c3ccccc3)c(F)c3oc(C(=O)OC)c(N)c3c2-c2ccccc2)cc1`, the growth is 81.1%. Same read-out and setting: the value for `CN1CCc2c(sc3ncnc(N/N=C/c4cccc(Cl)c4Cl)c23)C1` was 79.4%; that for `O=C(Cn1c(-c2ccccc2)nc2ccccc21)N=Nc1c(O)[nH]c2ccc(Br)cc12` was -8.86% (active). Same read-out and setting: for `COc1ccc(C2=Nc3c(N)nc(N)nc3NC(c3ccc(Oc4nc(Nc5ccc(F)cc5)nc(N(C)C)n4)c(OC)c3)C2)cc1` (stereo unspecified) the value was 58%; for `COc1ccc(NC2=C(I)C(=O)C(C)=C(C)C2=O)cc1`, 29.1%; for `CN1C(=O)C(O)(CC(=O)c2cc3ccccc3oc2=O)c2ccccc21` (stereo unspecified), 86.1%. Regarding `Clc1ccc2c(NCCNC34CC5CC(CC(C5)C3)C4)ccnc2c1`, the growth is -80.8% (active). On to `COc1cc(CNC(=O)C[C@H](C)CCC=C(C)C)ccc1OCc1cn(-c2ccc(Cl)cc2Cl)nn1`, for which the growth is 31.8%. On to `CCN(C(=O)CN1C(=O)/C(=C/c2ccco2)SC1=S)C1CCS(=O)(=O)C1` (stereo unspecified), for which the growth is 91.4%. The same measure, in the same setting: for `CN1CCN(C(=O)CCN(C(=O)Oc2cc3c(c4ccccc24)[C@H](CCl)CN3C(=O)c2cc3cc(OCCCN4CCC4)ccc3[nH]2)[C@H]2CCSSC2)CC1` the value was -58.3% (active). As for `O=C(N/N=C/c1ccc(B(O)O)s1)c1[nH]c2ccc(Br)cc2c1-c1ccccc1`, the growth is -59.8% (active). For `O=C(N/N=C/c1ccc(Cl)cc1)c1ccc(OCc2nc3ccc(Cl)cc3[nH]2)cc1`, the growth is 73.6%. Same read-out and setting: for `Cn1cc(-c2cc(N)n3nc(-c4c[nH]c5ccccc45)cc3n2)c2cc(F)ccc21` the value was 77.5%; for `COc1cccc(C(N)=Nc2ccc(OCCCCCCCCn3cncn3)cc2)c1`, 40.3%.

Turning to `COc1ccc2[nH]c(O)c(N=NC(=O)c3ccc4nc(-c5ccc(Cl)cc5)[nH]c4c3)c2c1`, the growth was 93.6%. In the case of `O=C1Nc2ccccc2/C1=C\c1ccc(OCC(=O)c2ccc(Br)cc2)cc1`, the growth was 67.8%. As to `COC(=O)c1cc(C(=O)C(C)(C)C)n2c3ccccc3c3ccccc3c12`, the growth was 60.7%.

Turning to `O=C(CSc1nnc(-c2ccc(-c3nc4ccc(Cl)cc4[nH]3)cc2)o1)Nc1ccc(Cl)cc1`, the growth was -40.3% (active). On the same count and under the same terms, for `CN1CCN(CCS(=O)(=O)Nc2cc(-c3ccc4ncnc(Nc5ccc(F)c(Cl)c5)c4c3)cnc2Cl)CC1` the value was 6.32% (active); for `c1ccc(CSc2nnc(-c3ccc4nc(-c5ccccc5)[nH]c4c3)o2)cc1`, -44.9% (active). The same measure, in the same setting: for `Cc1nc(N)ncc1-c1ccc2ncnc(N3CCc4cc(F)c(Cl)cc43)c2c1` the value was 14.1%; for `CC[C@]12C=CCN3CC[C@]4(C(=C(C(=O)OC)C1)Nc1cc(OC)c([C@@H]5[C@H]6O[C@H]6[C@@]6(CC)CC(C(=O)OC)=C7Nc8cc(OC)ccc8[C@@]78CCN5[C@@H]68)cc14)[C@@H]32`, 43.4%.

Regarding `COc1ccc(N=Nc2c(N)nn3c(-c4cc5ccccc5oc4=O)ccnc23)cc1`, the growth is 53.8%. On the same count and under the same terms, the value for `Cc1cc(C(NC(=O)CCCCCNc2cccc3c2C(=O)N(C2CCC(=O)CC2=O)C3=O)c2cccc(N(C)C)c2)c(O)c2ncccc12` (stereo unspecified) was 19.4%. Consider `O=C(Nc1ccc(-c2ccc3c(c2)NC(=O)/C3=C\c2ccc[nH]2)cc1)Nc1ccc(Cl)c(Cl)c1`, for which the growth was 39.1%. For the compound `C/C(=N\Nc1ccc(C(=O)O)cc1)c1cnn(-c2cc(=O)[nH]c3ccc(C)cc23)c1C`, the growth is 89.7%. The same measure, in the same setting: for `Cc1ccc(C(=O)Nc2cc(-n3ccnc3)cc(C(F)(F)F)c2)cc1-n1cc(-c2cnc3cccnn23)nn1` the value was 113%; for `CC1(C)CC(=O)C2=C(C1)OC(N)=C(c1nc3ccccc3[nH]1)C2c1ccc(Cl)cc1` (stereo unspecified), 63.9% and 103%. Consider `CC1=C(C)C(=O)C(N2CCSCC2)=CC1=O`, for which the growth is 93.2%. The same measure, in the same setting: the value for `COc1ccccc1NC(=O)c1ccc(NC(=O)CCl)s1` was -13.1% (active). Same read-out and setting: for `COc1ccc(-c2nnc3c(/C=C/c4ccc(Br)cc4)nc4ccccc4n23)cc1` the value was 27.8%. On the same count and under the same terms, for `Cc1nc2sccn2c1-c1nnc(SCC(C)C)o1` the value was 76.7%; for `Nc1nn2c(-c3cc4cc(Br)ccc4oc3=O)ccnc2c1N=Nc1ccccc1`, 15.1%. As to `O=C(N=Nc1c(O)[nH]c2ccc(Br)cc12)c1ccc2nc(-c3ccc(Cl)cc3)[nH]c2c1`, the growth is 68.1%. `CN1C(=O)C2(C(C#N)=C(c3ccc(Cl)cc3)Nc3c2c(-c2ccccc2)nn3-c2ccccc2)c2ccccc21` (stereo unspecified): the growth is 71%. `Fc1ccccc1CNc1nc(SCCN2CCOCC2)nc2c1cnn2CC(Cl)c1ccc(Br)cc1` (stereo unspecified): the growth was 27%.

In the case of `OC1CCC(Cn2c(C(F)(F)F)cc3c(Cl)ncnc32)CC1` (stereo unspecified), the growth is 53.1%.
